# Source: the supplement of paper PMC4466140
# B1: unnamed (peptide)
# chain: NTMKKRPAPPSLPSL
# Experiments:
# Test in all cases: SPOT peptide array binding signal intensity (averaged, normalized) (arbitrary units (background-subtracted, floor 0; scale differs between SH3 domains)); higher = stronger binding of the SH3 domain to the peptide
# AgAbp1 = target: AgAbp1
# In short: (§1)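 E. coli BL21(DE3) was used to express GST-fused SH3 domains from four yeast species, which were then purified on glutathione Sepharose. These were incubated at 10 μg/ml in TBS-based blocking buffer overnight at 4°C on cellulose membranes carrying synthetic 15-mer peptides, in which cysteines were replaced by serines. Binding signal is the replicate average of normalized, background-subtracted spot intensity, in arbitrary units that differ between domains.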
# AgBbc1 = target: AgBbc1
# In short: as §1
# AgBem1-D1 = target: AgBem1-D1
# In short: as §1
# AgBzz1-D1 = target: AgBzz1-D1
# In short: as §1
# AgBzz1-D2 = target: AgBzz1-D2
# In short: as §1
# AgCyk3 = target: AgCyk3
# In short: as §1
# AgFus1 = target: AgFus1
# In short: as §1
# AgHof1 = target: AgHof1
# In short: as §1
# AgHse1 = target: AgHse1
# In short: as §1
# AgLsb1 = target: AgLsb1
# In short: as §1
# AgLsb4 = target: AgLsb4
# In short: as §1
# AgMyo5 = target: AgMyo5
# In short: as §1
# AgNbp2 = target: AgNbp2
# In short: as §1
# AgRvs167 = target: AgRvs167
# In short: as §1
# AgSho1 = target: AgSho1
# In short: as §1
# AgSla1-D1-D2 = target: AgSla1-D1-D2
# In short: as §1
# AgSla1-D3 = target: AgSla1-D3
# In short: as §1
# CaAbp1-D1 = target: CaAbp1-D1
# In short: as §1
# CaAbp1-D2 = target: CaAbp1-D2
# In short: as §1
# CaBbc1 = target: CaBbc1
# In short: as §1
# CaBem1-D1 = target: CaBem1-D1
# In short: as §1
# CaBzz1-D1 = target: CaBzz1-D1
# In short: as §1
# CaBzz1-D2 = target: CaBzz1-D2
# In short: as §1
# CaCyk3 = target: CaCyk3
# In short: as §1
# CaFus1 = target: CaFus1
# In short: as §1
# CaHof1 = target: CaHof1
# In short: as §1
# CaHse1 = target: CaHse1
# In short: as §1
# CaLsb1 = target: CaLsb1
# In short: as §1
# CaLsb4 = target: CaLsb4
# In short: as §1
# CaMyo5 = target: CaMyo5
# In short: as §1
# CaNbp2 = target: CaNbp2
# In short: as §1
# CaRvs167 = target: CaRvs167
# In short: as §1
# CaRvs167-3 = target: CaRvs167-3
# In short: as §1
# CaSho1 = target: CaSho1
# In short: as §1
# CaSla1-D1-D2 = target: CaSla1-D1-D2
# In short: as §1
# CaSla1-D3 = target: CaSla1-D3
# In short: as §1
# ScAbp1 = target: ScAbp1
# In short: as §1
# ScBbc1 = target: ScBbc1
# In short: as §1
# ScBem1-D1 = target: ScBem1-D1
# In short: as §1
# ScBzz1-D1 = target: ScBzz1-D1
# In short: as §1
# ScBzz1-D2 = target: ScBzz1-D2
# In short: as §1
# ScCyk3 = target: ScCyk3
# In short: as §1
# ScFus1 = target: ScFus1
# In short: as §1
# ScHof1 = target: ScHof1
# In short: as §1
# ScHse1 = target: ScHse1
# In short: as §1
# ScLsb1 = target: ScLsb1
# In short: as §1
# ScLsb2 = target: ScLsb2
# In short: as §1
# ScLsb3 = target: ScLsb3
# In short: as §1
# ScLsb4 = target: ScLsb4
# In short: as §1
# ScMyo3 = target: ScMyo3
# In short: as §1
# ScMyo5 = target: ScMyo5
# In short: as §1
# ScNbp2 = target: ScNbp2
# In short: as §1
# ScPex13 = target: ScPex13
# In short: as §1
# ScRvs167 = target: ScRvs167
# In short: as §1
# ScSho1 = target: ScSho1
# In short: as §1
# ScSla1-D1-D2 = target: ScSla1-D1-D2
# In short: as §1
# ScSla1-D3 = target: ScSla1-D3
# In short: as §1
# SpAbp1-D1 = target: SpAbp1-D1
# In short: as §1
# SpBbc1 = target: SpBbc1
# In short: as §1
# SpBzz1-D1 = target: SpBzz1-D1
# In short: as §1
binder,measurement,setting,value
B1,SPOT peptide array binding signal intensity,AgAbp1,93
same,SPOT peptide array binding signal intensity,AgBbc1,21
same,SPOT peptide array binding signal intensity,AgBem1-D1,405
same,SPOT peptide array binding signal intensity,AgBzz1-D1,152
same,SPOT peptide array binding signal intensity,AgBzz1-D2,240
same,SPOT peptide array binding signal intensity,AgCyk3,≤ 0
same,SPOT peptide array binding signal intensity,AgFus1,375
same,SPOT peptide array binding signal intensity,AgHof1,286
same,SPOT peptide array binding signal intensity,AgHse1,641
same,SPOT peptide array binding signal intensity,AgLsb1,15.5
same,SPOT peptide array binding signal intensity,AgLsb4,61.5
same,SPOT peptide array binding signal intensity,AgMyo5,66.5
same,SPOT peptide array binding signal intensity,AgNbp2,384
same,SPOT peptide array binding signal intensity,AgRvs167,3.33
same,SPOT peptide array binding signal intensity,AgSho1,496
same,SPOT peptide array binding signal intensity,AgSla1-D1-D2,114
same,SPOT peptide array binding signal intensity,AgSla1-D3,59.8
same,SPOT peptide array binding signal intensity,CaAbp1-D1,1570
same,SPOT peptide array binding signal intensity,CaAbp1-D2,892
same,SPOT peptide array binding signal intensity,CaBbc1,151
same,SPOT peptide array binding signal intensity,CaBem1-D1,279
same,SPOT peptide array binding signal intensity,CaBzz1-D1,2650
same,SPOT peptide array binding signal intensity,CaBzz1-D2,952
same,SPOT peptide array binding signal intensity,CaCyk3,13.5
same,SPOT peptide array binding signal intensity,CaFus1,1380
same,SPOT peptide array binding signal intensity,CaHof1,0.5
same,SPOT peptide array binding signal intensity,CaHse1,262
same,SPOT peptide array binding signal intensity,CaLsb1,6
same,SPOT peptide array binding signal intensity,CaLsb4,589
same,SPOT peptide array binding signal intensity,CaMyo5,137
same,SPOT peptide array binding signal intensity,CaNbp2,1280
same,SPOT peptide array binding signal intensity,CaRvs167,89
same,SPOT peptide array binding signal intensity,CaRvs167-3,1.25
same,SPOT peptide array binding signal intensity,CaSho1,1700
same,SPOT peptide array binding signal intensity,CaSla1-D1-D2,648
same,SPOT peptide array binding signal intensity,CaSla1-D3,246
same,SPOT peptide array binding signal intensity,ScAbp1,30
same,SPOT peptide array binding signal intensity,ScBbc1,4.5
same,SPOT peptide array binding signal intensity,ScBem1-D1,1
same,SPOT peptide array binding signal intensity,ScBzz1-D1,134
same,SPOT peptide array binding signal intensity,ScBzz1-D2,59
same,SPOT peptide array binding signal intensity,ScCyk3,11
same,SPOT peptide array binding signal intensity,ScFus1,457
same,SPOT peptide array binding signal intensity,ScHof1,19.5
same,SPOT peptide array binding signal intensity,ScHse1,1410
same,SPOT peptide array binding signal intensity,ScLsb1,29.5
same,SPOT peptide array binding signal intensity,ScLsb2,≤ 0
same,SPOT peptide array binding signal intensity,ScLsb3,344
same,SPOT peptide array binding signal intensity,ScLsb4,130
same,SPOT peptide array binding signal intensity,ScMyo3,350
same,SPOT peptide array binding signal intensity,ScMyo5,287
same,SPOT peptide array binding signal intensity,ScNbp2,383
same,SPOT peptide array binding signal intensity,ScPex13,310
same,SPOT peptide array binding signal intensity,ScRvs167,64.5
same,SPOT peptide array binding signal intensity,ScSho1,837
same,SPOT peptide array binding signal intensity,ScSla1-D1-D2,234
same,SPOT peptide array binding signal intensity,ScSla1-D3,521
same,SPOT peptide array binding signal intensity,SpAbp1-D1,78.5
same,SPOT peptide array binding signal intensity,SpBbc1,3
same,SPOT peptide array binding signal intensity,SpBzz1-D1,1170
